Experimental data from PubChem BioAssay AID652154 (Broad Institute, 2013).
The whole screen tested about 360,000 compounds, of which about 4,200 (1.2%) were called active. What follows is part of a selection rich in actives, with near analogues and random picks from the rest. Unmarked numbers belong to inactive results.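 The calls were made as follows: active = mean replicate inhibition at least 60% with every replicate also reaching 60%; inconclusive = only one of the two criteria is met; inactive = mean below 60% and not all replicates reaching 60%.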

Assay: PAX8 transcriptional activity inhibition in RMG-I – RMG-I cells, luciferase, single concentration, primary screen (AID 652154);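 also: luciferase light reporting Pax8 driven TPO promoter activity; plate controls were median of neutral control wells for no effect and mitoxantrone controls for full effect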
Conditions: RMG-I TPO-luciferase reporter, SteadyGlo, 24 h; at 12.6 µM; stronger effect = higher value

SMILES	inhibition
O=C(C(=O)N1CCC(CNC(=O)c2cccnc2Cl)CC1)c1cccs1	-11.9%
COc1cc2ccccc2cc1C(=O)Nc1ccccc1C	-95.1%
Cc1cc2occ(CC(=O)NNC(=O)c3ccccc3F)c2cc1C	-1.24%
O=C(C[C@@H]1C=C[C@H](NC(=O)Nc2ccccc2F)[C@@H](CO)O1)NCc1ccccc1	1.09%
Cc1ccc(C(=O)N2CCN(S(=O)(=O)N3CCOCC3)CC2)cc1	-3.97%
COc1ccc(C#Cc2ccc([C@H]3[C@@H](CO)N4CCCCN(C(=O)Nc5ccccc5)C[C@H]34)cc2)cc1	85.6% (active)
Cc1ccc(S(=O)(=O)Nc2ccc3c(c2)CC(=O)N([C@@H](C)CO)C[C@H](C)[C@H](CN(C)Cc2ccccc2)O3)cc1	-12.9%
C[C@@H]1CN([C@H](C)CO)C(=O)c2cccc(NS(=O)(=O)c3ccccc3)c2O[C@@H]1CN(C)Cc1ccc(C(=O)O)cc1	14.1%
COC(=O)C[C@@H]1CC[C@H]2[C@H](COc3ccc(NC(=O)c4ccccc4F)cc3C(=O)N2C)O1	9.97%
CN(C(=O)CSc1nnc(C2CC2)n1C)C1CCCc2ccccc21 (stereo unspecified)	8.2%
CC(C)NC(=O)N[C@H]1CC[C@@H](CC(=O)NCc2ccc(Oc3ccccc3)cc2)O[C@@H]1CO	-20.9%
COCC(=O)Nc1ccc2c(c1)C(=O)N(C)C[C@H](OC)[C@@H](C)CN(CC1CC1)[C@@H](C)CO2	-3.11%
O=c1oc2ccccc2cc1-c1cn(-c2ccccc2)c(=S)[nH]1	62.6% (active)
COc1ccccc1NC(=O)N1CCCCN2[C@H](C1)[C@H](c1ccc(-c3ccccc3)cc1)[C@@H]2CO	-14.1%
COc1ccc2c3c(n(C)c2c1)[C@@H](CO)N(Cc1ccncc1)CC31CN(C(=O)C2CCC2)C1	7.29%
COc1ccc2nc3n(c(=O)c2c1)-c1ccc(Cl)cc1C(=O)NC3Cc1ccccc1 (stereo unspecified)	82.6% (active)
C/C=C/c1cnc2c(c1)C(=O)N([C@H](C)CO)C[C@H](C)[C@@H](CN(C)C(=O)c1cccc(F)c1)O2	-7.23%
CCN1/C(=C\c2ccc3ccccc3[n+]2CC)Sc2cc(C)ccc21	93.7% (active)
COCC(=O)Nc1ccc2c(c1)C(=O)N(C)C[C@@H](OC)[C@@H](C)CN(C(=O)Cc1ccccn1)[C@@H](C)CO2	-15.1%
C[C@@H]1CN([C@@H](C)CO)C(=O)Cc2cc(NC(=O)Cc3ccccc3)ccc2O[C@@H]1CN(C)Cc1ccc2c(c1)OCO2	13.6%
C[C@H]1CCCCO[C@H](CN(C)C)[C@@H](C)CN([C@@H](C)CO)C(=O)c2cc(NC(=O)CCCN(C)C)ccc2O1	-13.7%
CN1c2ccc(-c3cccc(F)c3)cc2[C@@H]2[C@@H](CCN2C(=O)Nc2ccccc2F)[C@@H]1CO	39.3%
C[C@H](CO)N1C[C@H](C)[C@@H](CN(C)S(=O)(=O)c2ccc([N+](=O)[O-])cc2)OCc2ccccc2-c2c(n(C)c3ccccc23)C1=O	16.1%
O=C(C[C@H]1CC[C@@H](NC(=O)Nc2ccc(C(F)(F)F)cc2)[C@H](CO)O1)NCc1cc(F)cc(F)c1	-5.75%

SMILES	inhibition
C[C@@H]1CN([C@H](C)CO)C(=O)Cc2cc(NC(=O)CCC(F)(F)F)ccc2O[C@@H]1CN(C)Cc1ccncc1	-1.08%
CN1CCN(C(=O)C[C@@H]2CC[C@@H]3[C@H](COC[C@@H](O)CN3Cc3cccc(F)c3)O2)CC1	-11.1%
Cc1ccc(S(=O)(=O)N[C@H]2CC[C@H](CC(=O)NCc3ccccc3F)O[C@@H]2CO)cc1	3.28%
CCCCc1c(-c2ccc(Cl)cc2)ncn1CCc1ccccc1OC	33.1%
COc1cccc(CNC(=O)C[C@H]2CC[C@@H](NC(=O)C3CCC3)[C@@H](CO)O2)c1	-6.76%
C[C@@H]1CCCCO[C@H](CN(C)C(=O)C2CCCCC2)[C@@H](C)CN([C@@H](C)CO)C(=O)c2cc(NC(=O)Nc3ccccc3)ccc2O1	80.3% (active)
CCCCCCCCC(=O)NCCOc1ccccc1	111% (active)
C[C@@H]1CCCCO[C@H](CN(C)C(=O)c2ccccc2)[C@H](C)CN([C@H](C)CO)C(=O)c2cc(N(C)C)ccc2O1	12.7%
CCCNC(=O)Nc1ccc2c(c1)C(=O)N(C)C[C@@H](OC)[C@H](C)CN(CCC)[C@@H](C)CO2	-1.74%
CC=Cc1ccc2n(c1=O)C[C@@H]1[C@@H](CO)[C@H](C(=O)N[C@@H](C)c3ccccc3)[C@H]2N1Cc1ccncc1 (mixture of isomers)	-0.758%
C[C@@H]1CCCCO[C@@H](CN(C)Cc2ccc(C(=O)O)cc2)[C@H](C)CN([C@@H](C)CO)C(=O)c2cc(NC(=O)Nc3ccc(C(F)(F)F)cc3)ccc2O1	-16.9%
C[C@@H]1CCCCO[C@H](CN(C)S(=O)(=O)c2ccc(Cl)cc2)[C@H](C)CN([C@@H](C)CO)C(=O)c2cc(NS(=O)(=O)c3cccs3)ccc2O1	35.2%
OCCCNc1nccc(-c2cc(Nc3cccc(Cl)c3)ncn2)n1	107% (active)
CC=Cc1ccc2n(c1=O)C[C@@H]1[C@@H](CO)[C@H](C(=O)NCC(F)(F)F)N(CCc3ccccc3)[C@H]21 (mixture of isomers)	5.7%
C[C@@H]1CN([C@@H](C)CO)C(=O)Cc2cc(NC(=O)Nc3ccc(F)cc3)ccc2O[C@@H]1CN(C)C	-0.58%
CNC(=O)C[C@@H]1CC[C@@H]2[C@@H](COc3ccc(NC(=O)c4ccc(F)cc4)cc3C(=O)N2C)O1	-7.92%
CCC(=O)Nc1ccc2c(c1)C(=O)N(C)[C@@H]1CC[C@@H](CC(=O)Nc3cccc(OC)c3)O[C@@H]1CO2	8.78%
O=C1/C(=C\c2ccc([N+](=O)[O-])cc2)CS(=O)(=O)C/C1=C/c1ccc([N+](=O)[O-])cc1	122% (active)
C[C@@H]1CN([C@H](C)CO)C(=O)c2cc(NS(=O)(=O)c3cn(C)cn3)ccc2O[C@H]1CN(C)S(=O)(=O)c1ccc(Cl)cc1	1.32%
O=C(N[C@@H]1CC[C@@H](CCNS(=O)(=O)c2ccccc2Cl)O[C@@H]1CO)c1ccccc1	-1.25%
C[C@@H]1CN([C@@H](C)CO)S(=O)(=O)c2ccc(-c3cccc(C(=O)N(C)C)c3)cc2O[C@@H]1CN(C)C	-0.377%
CCCC#Cc1ccc([C@H]2[C@@H](CO)N3CCCCN(S(=O)(=O)CC)C[C@H]23)cc1	6.07%
C[C@@H]1CCCCO[C@@H](CN(C)Cc2ccc3c(c2)OCO3)[C@@H](C)CN([C@@H](C)CO)C(=O)c2cc(NC(=O)Nc3ccccc3)ccc2O1	-0.474%
CNC(=O)C1CCN(S(=O)(=O)c2c(C)noc2/C=C/c2cccc(C)c2)CC1	-0.657%

SMILES	inhibition
C[C@@H]1CN([C@H](C)CO)S(=O)(=O)c2ccc(C#CC3CCCCC3)cc2O[C@H]1CN(C)C(=O)Cc1ccncc1	0.108%
COc1ccccc1NC(=O)N1CCCCN2[C@H](CO)[C@H](c3ccc(C#CC4CC4)cc3)[C@@H]2C1	8.7%
OC[C@@H]1CN(Cc2ccc(-c3ccccc3)cc2)C[C@H](n2cnc3c(NC4CCCC4)ncnc32)O1	64.7% (active)
Cc1oc2c(c1C(=O)N1CCOCC1)C(=O)c1ccccc1C2=O	83.3% (active)
C[C@H](CO)N1C[C@H](C)[C@@H](CN(C)C(=O)c2cnccn2)Oc2ncc(-c3ccccc3F)cc2C1=O	2.74%
C[C@@H]1CN([C@H](C)CO)C(=O)CCCn2cc(nn2)CO[C@@H]1CN(C)C(=O)Nc1ccc2c(c1)OCO2	-4.65%
CCCNC(=O)N1C[C@@H](C)[C@@H](OC)CN(C)C(=O)c2ccc(NC(=O)CCC)cc2OC[C@H]1C	1.97%
CC[C@H](C)[C@H]1CNC(=O)C(=O)N1CC1CCN(CCc2ccc(OC)c(OC)c2)CC1	5.58%
CC(C)NC(=O)N(C)C[C@H]1OCCCC[C@H](C)Oc2ccc(NC(=O)Nc3ccc(C(F)(F)F)cc3)cc2C(=O)N([C@H](C)CO)C[C@@H]1C	93.7% (active)
Cc1cccc(S(=O)(=O)N2C[C@H]3[C@@H](c4ccccc42)[C@H](CO)N3Cc2ccc3c(c2)OCO3)c1	32%
CCCNC(=O)N1C[C@H]2[C@@H](c3ccccc31)[C@H](CO)N2C(=O)NC(C)C	-13%
COCCSc1nnc(NC(=O)CCS(=O)(=O)Cc2ccccc2)s1	65.7% (active)
N#C[C@@H]1N[C@@H](CO)[C@@H]1c1ccc(C#Cc2ccccc2F)cc1	-118%
O=C(c1ccccc1)N1C[C@@H]2[C@H](c3ccccc31)[C@@H](CO)N2Cc1cc(F)ccc1F	28%
CC[C@]1(O)CC2CN(CCc3c([nH]c4ccccc34)[C@@](C(=O)OC)(c3cc4c(cc3OC)N(C=O)[C@H]3[C@@](O)(C(=O)OC)[C@H](OC(C)=O)[C@]5(CC)C=CCN6CC[C@]43[C@@H]65)C2)C1 (stereo partly specified)	82% (active)
Cc1ccc(S(=O)(=O)Nc2ccc3c(c2)C(=O)N([C@@H](C)CO)C[C@@H](C)[C@H](CN(C)Cc2ccc4c(c2)OCO4)OCCCC[C@@H](C)O3)cc1	-3.85%
C[C@H]1CN([C@@H](C)CO)S(=O)(=O)c2ccc(C#Cc3ccccc3F)cc2O[C@@H]1CN(C)C(=O)c1ccc2c(c1)OCO2	72.5% (active)
COc1cccc(C#Cc2ccc([C@H]3[C@@H](CO)N(C(=O)c4ccccn4)[C@H]3C#N)cc2)c1	92.4% (active)
O=C(C1CCOCC1)N1CC(=O)N2[C@H](CO)[C@H](c3ccc(C#Cc4cccc(F)c4)cc3)[C@H]2C1	-14.5%
CCCNC(=O)N1[C@H](CNC(C)=O)[C@@H](c2ccc(C3=CCCC3)cc2)[C@@H]1CO	-5.47%
CC(C)=CCc1ccc(O)c(=O)cc1C(C)C	79.1% (active)
COCC#Cc1ccc([C@H]2[C@H]3CN(Cc4ccncc4)CCCCN3[C@H]2CO)cc1	12.1%
C[C@@H]1CCCCO[C@@H](CN(C)C(=O)Nc2ccc(C(F)(F)F)cc2)[C@H](C)CN([C@H](C)CO)C(=O)c2cc(NC(=O)c3ccccc3)ccc2O1	-6.62%
